CYP2C19 act – activators of human cytochrome P450 2C19; recombinant CYP2C19, luciferin-H EGE luminescence; active compounds read high; 0 = fully inhibited enzyme, 1 = untreated enzyme; activation factor at 5 µM; 96,000 tested, under 10 active; AID 1025;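 active means activation factor of at least 2 at 5 µM in the primary screen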;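 further: 0 = wells with 2.5 mM tranylcypromine and 1 = vehicle-only wells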
Cav32 inh – inhibitors of human Cav3.2 T-type calcium channel; O95180; Cav3.2-expressing cells, Fluo-4 calcium fluorescence FDSS; active compounds read low; B-score at 10 µM; 100,000 compounds, 4% hits; AID 449739;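 active means single-dose well whose peak fluorescence ratio is a statistical outlier from its plate by either plate-standardised score or position-corrected B-score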
CYP2C19 inhib – blocks human cytochrome P450 2C19; P33261; CYP2C19 Supersomes, luciferin-H EGE luminescence, 30 min; inhibition, % at 5 µM; 96,000 compounds, 21% hits; AID 778;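 active means CYP2C19 inhibition above a set limit at 5 µM in the primary screen, cut at about 50% in these data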;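 further: plate controls were negative control wells for no effect and 2.5 mM tranylcypromine positive control for full effect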
CYP2C9 act – activators of human CYP2C9; recombinant CYP2C9, luciferin-H conversion, luminescence; active compounds read high; factor 1 = untreated enzyme, 0 = blocked; AID 1024; activation factor at 5 µM; P11712; 96,000 compounds, 1.4% hits;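 active means activation factor of 2 or more for CYP2C9 at a 5 µM dose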;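 further: 0 = sulfaphenazole-blocked wells and 1 = vehicle-only wells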
Target sequence (P11712 whole entry, looked up): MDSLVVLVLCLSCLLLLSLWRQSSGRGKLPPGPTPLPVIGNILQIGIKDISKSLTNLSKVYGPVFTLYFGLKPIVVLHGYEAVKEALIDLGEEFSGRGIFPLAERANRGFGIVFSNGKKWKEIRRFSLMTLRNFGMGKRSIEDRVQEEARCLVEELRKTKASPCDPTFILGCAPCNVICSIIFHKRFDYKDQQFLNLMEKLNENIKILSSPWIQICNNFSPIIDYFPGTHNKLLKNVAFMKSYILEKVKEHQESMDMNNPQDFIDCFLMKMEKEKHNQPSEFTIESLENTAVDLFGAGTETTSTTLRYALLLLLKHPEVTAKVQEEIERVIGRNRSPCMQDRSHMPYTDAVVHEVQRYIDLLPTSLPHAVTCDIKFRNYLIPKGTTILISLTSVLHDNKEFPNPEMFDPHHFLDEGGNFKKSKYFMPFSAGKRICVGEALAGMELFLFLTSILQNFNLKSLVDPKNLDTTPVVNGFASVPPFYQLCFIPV
CYP2C9 inhib – blocks human cytochrome P450 2C9; P11712; CYP2C9 Supersomes, luciferin-H conversion, luminescence; inhibition, % at 5 µM; 96,000 compounds, 20% hits; AID 777;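 active means blocking of liver enzyme CYP2C9 beyond about 50% at 5 µM, limit read from the data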
Numbers without * were called inactive. Sampled rows, rich in hits. Any-hit rate of the full collection: about 27%.

Results for CCOC(=O)C1=C(CSc2nc(-c3ccncc3)ccc2C#N)OC(N)=C(C#N)C1c1ccc(OC)cc1 (stereo not given) ?
CYP2C19 act: 0.1; Cav32 inh: -4.3; CYP2C19 inhib: 91.2*; CYP2C9 act: 0.1; CYP2C9 inhib: 94.0*

Results for Cc1cc(Cl)ccc1NC(=S)NCc1ccccc1 ?
CYP2C19 act: 0.2; Cav32 inh: -0.0675; CYP2C19 inhib: 76.9*; CYP2C9 act: 0.8; CYP2C9 inhib: 19.8

What do the screens show for `CCOC(=O)C(NC(C)=O)(OCc1ccc(F)cc1)C(F)(F)F` (stereo not given)?
CYP2C19 act: 0.4; Cav32 inh: 0.251; CYP2C19 inhib: 55.3*; CYP2C9 act: 0.9; CYP2C9 inhib: 9.0

What do the screens show for `O=C(Nc1cccc2cccc(NC(=O)c3ccco3)c12)c1ccco1`?
CYP2C19 act: 0.3; Cav32 inh: 0.229; CYP2C19 inhib: 69.4*; CYP2C9 act: 1; CYP2C9 inhib: -3.7

What do the screens show for `CCc1nc2ccccc2n1Cc1ccc(OC)c(OC)c1`?
Cav32 inh: -1.56

What do the screens show for `CC(NC(=O)c1ccco1)C1COc2ccccc2O1` (stereo not given)?
CYP2C19 act: 0.7; Cav32 inh: -0.0145; CYP2C19 inhib: 28.0; CYP2C9 act: 0.9; CYP2C9 inhib: 9.6

Results for Cc1noc2ncc(C(=O)c3cc(F)ccc3O)cc12 ?
CYP2C19 act: 0; CYP2C19 inhib: 96.4*; CYP2C9 act: 0.5; CYP2C9 inhib: 50.2*

How did O=C(O)c1ccccc1C1=Nc2ccc(O)cc2Oc2cc(O)ccc21 do in these assays?
CYP2C19 act: 0.8; Cav32 inh: -9.2*; CYP2C19 inhib: 21.5; CYP2C9 act: 0.8; CYP2C9 inhib: 16.4

What do the screens show for `Cc1cc2nn(-c3cccc4ccccc34)nc2cc1N`?
CYP2C19 act: 0.7; Cav32 inh: -2.32; CYP2C19 inhib: 30.6; CYP2C9 act: 0.4; CYP2C9 inhib: 57.7*

How did O=C(CCSc1nnnn1-c1ccccc1)N1CCOCC1 do in these assays?
CYP2C19 act: 0.9; Cav32 inh: 0.0154; CYP2C19 inhib: 5.5; CYP2C9 act: 1.2; CYP2C9 inhib: -19.6

Results for O=C(NCc1cccs1)C1CC(=O)N(C2CCCC2)C1 (stereo not given) ?
CYP2C19 act: 0.8; Cav32 inh: -0.296; CYP2C19 inhib: 16.2; CYP2C9 act: 1; CYP2C9 inhib: -2.5

How did CCOc1ccc(OCc2ccc(C(=O)OCc3ccccn3)o2)cc1 do in these assays?
CYP2C19 act: 0.5; CYP2C19 inhib: 50.3*; CYP2C9 act: 0.4; CYP2C9 inhib: 55.3*

How did CC(=O)NC(C)C(=O)OCc1ccc(Cl)cc1Cl (stereo not given) do in these assays?
CYP2C19 act: 0.4; Cav32 inh: 1.08; CYP2C19 inhib: 59.1*; CYP2C9 act: 2.7*; CYP2C9 inhib: -168.3

What do the screens show for `O=C(NC(C(=O)c1ccccc1)N1CCCCC1)c1ccccc1` (stereo not given)?
CYP2C19 act: 0.2; Cav32 inh: -1.55; CYP2C19 inhib: 76.7*; CYP2C9 act: 0; CYP2C9 inhib: 98.8*

Results for CC1CCN(S(=O)(=O)c2cccc(-c3cn4cc(Cl)ccc4n3)c2)CC1 ?
CYP2C19 act: 0.5; Cav32 inh: -0.129; CYP2C19 inhib: 46.2; CYP2C9 act: 0.4; CYP2C9 inhib: 61.3*

What do the screens show for `CC(C)(C)NS(=O)(=O)c1cccc2nsnc12`?
Cav32 inh: 0.049

Results for COc1ccc(C)cc1S(=O)(=O)Nc1cccnc1 ?
CYP2C19 act: 0.8; Cav32 inh: 0.498; CYP2C19 inhib: 19.7; CYP2C9 act: 1; CYP2C9 inhib: 4.3

Results for Cn1cc(/C(Cc2ccccc2)=N\O)c2ccccc21 ?
CYP2C19 act: 0.4; Cav32 inh: -1.11; CYP2C19 inhib: 58.6*; CYP2C9 act: 0.9; CYP2C9 inhib: 10.5

What do the screens show for `Cc1cccc2cc(CN(Cc3ccco3)C(c3nnnn3CCc3ccccc3)C(C)C)c(=O)[nH]c12` (stereo not given)?
CYP2C19 act: 0.2; Cav32 inh: -0.623; CYP2C19 inhib: 78.2*; CYP2C9 act: 0.2; CYP2C9 inhib: 83.2*

What do the screens show for `O=C1c2ccccc2C(=O)C1c1nccc2ccccc12`?
CYP2C19 act: 0.5; Cav32 inh: -0.956; CYP2C19 inhib: 45.2; CYP2C9 act: 0.4; CYP2C9 inhib: 57.7*

Results for CC1CCC2C(C1)c1sc(=O)[nH]c1SC2(C)C (stereo not given) ?
CYP2C19 act: 1; Cav32 inh: -1.95; CYP2C19 inhib: 4.2; CYP2C9 act: 0.9; CYP2C9 inhib: 5.8

Results for COC(=O)Cc1ccc(NC(=S)NCCCO)cc1 ?
CYP2C19 act: 0.9; Cav32 inh: -0.236; CYP2C19 inhib: 8.8; CYP2C9 act: 0.9; CYP2C9 inhib: 13.2

What do the screens show for `CCOC(=O)c1c(NC(=S)NC(=O)c2ccc(Cn3cc(Cl)cn3)o2)sc2c1CCCCC2`?
CYP2C19 act: 1; Cav32 inh: 0.546; CYP2C19 inhib: 4.4; CYP2C9 act: 0.6; CYP2C9 inhib: 36.6

Results for COc1ccc(NS(=O)(=O)c2ccc(NS(=O)(=O)c3ccc(SC)cc3)cc2)c(OC)c1 ?
CYP2C19 act: 0.8; Cav32 inh: -4.91*; CYP2C19 inhib: 20.5; CYP2C9 act: 0.2; CYP2C9 inhib: 83.4*

How did C=CCc1ccccc1OCC(O)Cn1ccnc1C (stereo not given) do in these assays?
CYP2C19 act: 0.4; Cav32 inh: 0.829; CYP2C19 inhib: 57.2*; CYP2C9 act: 0.8; CYP2C9 inhib: 16.6

Results for COc1ccc(C(CCN2CCOCC2)c2c(O)cc(OC)cc2OC)cc1 (stereo not given) ?
Cav32 inh: 0.343

What do the screens show for `COc1ccc2[nH]c(=O)c(C(c3nnnn3C3CCCC3)N(C)C3CCCCC3)cc2c1` (stereo not given)?
CYP2C19 act: 1; Cav32 inh: -2.84; CYP2C19 inhib: 1.1; CYP2C9 act: 1.1; CYP2C9 inhib: -7.3

How did CC(C)CCC1CC(CSC(=N)N)OC1=O (stereo not given) do in these assays?
CYP2C19 act: 1; Cav32 inh: 0.192; CYP2C19 inhib: 1.1; CYP2C9 act: 1.2; CYP2C9 inhib: -17.3

Results for CN(C)CCOC(C1CCCCC1)C1CCCCC1 ?
CYP2C19 act: 0.9; Cav32 inh: -2.79; CYP2C19 inhib: 5.8; CYP2C9 act: 0.9; CYP2C9 inhib: 5.4

Results for O=C1c2ccccc2C(Nc2ccc(S(=O)(=O)N3CCCCCC3)cc2)N1Cc1ccco1 (stereo not given) ?
CYP2C19 act: 0.6; Cav32 inh: -2.91; CYP2C19 inhib: 36.5; CYP2C9 act: 0; CYP2C9 inhib: 97.0*

Results for COc1cc(-c2nnc(COC(=O)CSc3cc(C)c4ccccc4n3)o2)cc(OC)c1OC ?
CYP2C19 act: 0.6; CYP2C19 inhib: 36.5; CYP2C9 act: 0.8; CYP2C9 inhib: 15.3

Screening data (PubChem)
